Laboratory results taken from ChEMBL document CHEMBL4513216, “Probing the Open Global Health Chemical Diversity Library for Multistage-Active Starting Points for Next-Generation Antimalarials” (ACS Infect Dis, 2020).
About 2,100 (3.2%) of roughly 65,000 compounds showed an effect of 50% or more. The median lay at about -52%. For the sample, strong results were picked, then their nearest neighbours and some compounds at random.

Tested on: Plasmodium falciparum
Assay: Screen against P. falciparum Asexual Blood Stage (ABS), at 5uM
Format: functional, Dd2
Conditions: tested at 5 uM

Row | SMILES | INHIBITION [%]
1 | Cn1ccnc1CN1CCC2(COCCN(Cc3ccsc3)C2)C1 (centres undefined) | 52
2 | COc1cccc(CN2CCN(c3ccc4nncn4n3)C(C)C2)c1 (centres undefined) | -39.5
3 | CN1CCN(Cc2cn3c(n2)CN(C(=O)N2CCOCC2)CC3)CC1 | -121
4 | O=C(NCc1nncn1-c1ccccc1)C1CCCCC1 | -107
5 | CNC(=O)C1(N2CCC[C@H]2C(=O)NC2CC2)CCCCC1 | -145
6 | CN(C)CCN(CC1CCCO1)S(=O)(=O)NCc1ccccc1 (centres undefined) | 62
7 | Cc1ccc(CCNC(=O)CC2COCCN2S(=O)(=O)N(C)C)s1 (centres undefined) | -49
8 | CCS(=O)(=O)N1CCC2(CCCN(Cc3ccc(F)c(F)c3)C2=O)C1 (centres undefined) | -68
9 | Cc1nc[nH]c1-c1nccn1CCN1CCOC1=O | -38.9
10 | Cc1ccc(N2CC[C@H](OCC3CC3)[C@@H]2Cc2cccnc2)nn1 | -79.3
11 | O=C1N(c2ccsc2)CCC12CCCN(CC1CC1)C2 (centres undefined) | 51.6
12 | CCS(=O)(=O)NCc1nc(C)cc(N2CCCCC2)n1 | -38.7
13 | CO[C@@H]1CCN(S(=O)(=O)c2cccs2)[C@H]1Cc1cccnc1 | -8.97
14 | O=C(NC[C@H]1OC[C@@H](NC2CCC2)[C@@H]1O)Nc1ccccc1 | -141
15 | COc1ccc(C(=O)Nc2c(C(=O)N(C)C)nn(C)c2C)cc1 | -64.8
16 | Cc1ccc(S(=O)(=O)N2Cc3c(CN(C)C)nn(C)c3C2)cc1 | 42.8
17 | Cc1cnc(C(=O)N2CCC3(CC2)CN(c2ccccn2)CCO3)cn1 | -79.7
18 | Cc1cc(C)c(C(=O)N2CCCC(O)(CN3CCCC3)C2)cc1C (centres undefined) | -30.5
19 | CCc1nc(CC(=O)N2CCn3c(nnc3C(F)(F)F)C2)cs1 | -206
20 | CN(C)c1ncc(CNC(=O)Nc2ccc(C(F)(F)F)cc2)n1C | 68.3
21 | CCCc1nccn1-c1cccc(CN2CCCC2)c1 | 53.1
22 | CCCN(C(=O)c1ccccn1)c1nc2c(s1)CCc1c-2cnn1C | 38.1
23 | CCCc1ccc(OCCNCc2ccco2)c(OC)c1 | 51.5
24 | Cc1ccc(CN(Cc2ncc[nH]2)C2CC(C)(C)NC(C)(C)C2)o1 | -15.9
25 | CC(C)N1CCCN(c2nc(-c3cccnc3)nc3c2cnn3C)CC1 | 43.8
26 | CN(C)C(=O)CN1CCC2(COCc3cnc(-c4ccccc4)nc32)C1 (centres undefined) | -24.6

Row | SMILES | INHIBITION [%]
27 | CCN1CCCC(O)(c2nc(C)c(CCOc3ccc(F)cc3)s2)CC1 (centres undefined) | 23.9
28 | Cc1csc(CCCNC(=O)NC2CC(=O)N(C(C)(C)C)C2)n1 (centres undefined) | -57
29 | O=C(NC1CCCN(CCCc2ccccc2)C1)c1ccncc1 (centres undefined) | -29.1
30 | CN(C)C(=O)N1CCC2(CCCN(CCOc3ccccc3)C2)C1 (centres undefined) | 40.1
31 | CC(O)(CN1CCC(O)CC1)c1cccc(C(F)(F)F)c1 (centres undefined) | 58
32 | Cc1nc(CN2C(=O)C[C@H]3[C@H]2CCN3CC2CCOC2)cs1 (some centres undefined) | -84.1
33 | COc1ccc(C(=O)NCC2CCCN(C3CCOCC3)C2)c(O)c1 (centres undefined) | -31.9
34 | Cc1cc(C[C@@H]2CCC[C@H]2NCc2c[nH]nc2-c2ccccc2)on1 | 57.4
35 | Cc1ccc2c(ccn2CCC(=O)NC[C@@H]2CCCN3CCCC[C@H]23)c1 | 52
36 | CN(Cc1cccs1)C(=O)CN1CCOC(Cn2cncn2)C1 (centres undefined) | -56
37 | Cn1cc(NC(=O)Cn2cc(-c3ccccc3)ncc2=O)cn1 | -15.3
38 | CCNC(=O)O[C@H]1COCCN(c2nc3ccccc3s2)C1 | 54.8
39 | COCCCN1CCN([C@@H]2c3ccccc3C3(CCNCC3)[C@H]2O)CC1 | -68.7
40 | COCC(c1cccc(C(F)(F)F)c1)N(C)C(=O)c1ccncc1 (centres undefined) | -196
41 | Cc1ccc2c(c1)C(NC(=O)N(C)C)CC21CCN(C(C)C)CC1 (centres undefined) | -82
42 | CS(=O)(=O)N1CC(c2nc(N)ncc2-c2ccc(F)cc2)C1 | -47.4
43 | NC(=O)Cn1cc(NC(=O)N2CCN(c3ccc(F)cc3)CC2)cn1 | -40.9
44 | CN(C)c1nc(O)cc(C2CCN(C(=O)Cc3ccccn3)C2)n1 (centres undefined) | -107
45 | COc1cccc(-c2n[nH]cc2CNCC2CCS(=O)(=O)C2)c1 (centres undefined) | -48.5
46 | NC(=O)CN1CCC(c2cncc(-c3cccc(Cl)c3)n2)CC1 | 67.6
47 | CNc1cc2c(nn1)CCN(C(=O)c1cc(C)n(C3CC3)c1C)C2 | -66.6
48 | Cc1noc(C)c1CC(=O)N1CCc2sccc2C1 | -48.1
49 | CN(C)c1nc(N)nc(CN2CCCC2c2ccsc2)n1 (centres undefined) | 26.9
50 | CCc1nc2ccccc2c(=O)n1CC1(O)CCN(S(C)(=O)=O)CC1 | -59.6
51 | COCCN1C(=O)[C@]2(CC[C@@H]3CN(Cc4ccccc4F)C[C@@H]32)N=C1C | -37.9
52 | Cn1cccc1C(=O)NCc1ccnc(C2CCCOC2)n1 (centres undefined) | -162

Row | SMILES | INHIBITION [%]
53 | NC(=O)C(c1ccc(F)cc1)N1CCN(CCO)CC1 (centres undefined) | -133
54 | Cc1nn(C)cc1S(=O)(=O)NCC(c1ccccc1)N1CCCCCC1 (centres undefined) | 12.9
55 | Clc1cccnc1N1CCC(C2CCN(Cc3cccnc3)CC2)C1 (centres undefined) | -49.5
56 | Cc1nn(C)c(N2CCOCC2)c1CNCc1ccnn1C | -222
57 | Cc1csc2c(N3CCC(NCCCC4CCOC4)CC3)ncnc12 (centres undefined) | -85.3
58 | CCNC(=O)[C@@H]1C[C@@H](N)CN1Cc1ccc2cccc(Cl)c2n1 | 31.4
59 | COCCn1ccnc1CN1CCc2[nH]cnc2C1c1ccccn1 (centres undefined) | -11.9
60 | COCC(=O)NC(C)c1sc(-c2ccccc2F)nc1C (centres undefined) | -22.6
61 | CC(CN1CCCC1=O)NC(=O)c1ccc(C(F)(F)F)[nH]c1=O (centres undefined) | -73.3
62 | O=C(NCCN1CCC(c2cccs2)CC1)c1ccc(F)cc1Cl | -19.5
63 | CCN(CC)c1ccc(C2c3c(n[nH]c3C)N=C3COC(=O)C32)cc1 (centres undefined) | -48.4
64 | Cc1nc(CN(C)C2CCN(Cc3ccc4ccccc4n3)C2)no1 (centres undefined) | -24.6
65 | c1csc(CN2CCOCC3(CCN(C4CCOCC4)C3)C2)c1 (centres undefined) | 50.4
66 | O=C(NCCNC(=O)c1ccc(Br)cc1)c1ccc(O)cc1 | 30.3
67 | Cc1cc(C(=O)N2CCCC3(COCCN(CCN(C)C)C3)C2)no1 (centres undefined) | -49.7
68 | OCCN1CCc2[nH]nc(C(c3ccccc3)c3ccccc3)c2C1 | 61.7
69 | Cn1ccnc1C(NCc1ccccc1)c1ccc(F)cc1 (centres undefined) | -60.5
70 | COc1ccc(C)c(NC(=O)NCc2ncnn2C)c1 | -80.2
71 | Cc1ccc(CN2CCC3(CCCN(C(=O)N(C)C)C3)C2)cc1 (centres undefined) | -59.2
72 | COCCNc1ncnc2c1CCN(C(=O)CC1CCC(=O)N1)CC2 (centres undefined) | -36
73 | COc1ccc(NC(=O)c2nc3ccccc3n(C)c2=O)cc1OC | -33.5
74 | Clc1ccc(CN2CCc3c(ncn3C3CC3)C2)c2ncccc12 | 30.3
75 | CCC(C(=O)Nc1ccc(-c2nc(C)n[nH]2)cc1)N1CCCC1=O (centres undefined) | -34.4
76 | O=C(CCCNCc1ccc(Cl)c2cccnc12)NC1CC1 | 11.3
77 | Cc1noc(C)c1CN1C(=O)[C@@H]2CC[C@H]1CN(Cc1cccnc1N)C2 | -49.1
78 | O=C(c1cnc(C2CC2)nc1)N1CCCC(c2nccs2)C1 (centres undefined) | -138

Row | SMILES | INHIBITION [%]
79 | Cn1cc(CNC2CCCOc3c2ccc2ccccc32)cn1 (centres undefined) | 63.1
80 | CCN1CCCC1CN(CCN(C)C)S(=O)(=O)c1cccc(C#N)c1 (centres undefined) | 60.4
81 | CNc1nc2cn(C3CCCC3)c(=O)c-2c[nH]1 | -45.905
82 | CC(C)C1CN(C(=O)c2cn3cc(Cl)cnc3n2)CCCN1CC1CC1 (centres undefined) | -26.8
83 | COc1ccc2c(c1)C(=O)NC1(CC2)CCN(Cc2ccccc2)C1 (centres undefined) | 64.7
84 | Cc1cnc(N2C[C@H]3CCCC(N(C)Cc4ccccn4)[C@H]3C2)nc1 (some centres undefined) | -4.92
85 | CCN(C(C)=O)c1nc(CN2CCCCC2Cn2cncn2)cs1 (centres undefined) | 9.81
86 | CC1=N[C@@]2(CC[C@@H]3CN(Cc4ccccc4F)C[C@@H]32)C(=O)N1CC1CC1 | 67.6
87 | C=C(C)COc1cccc(C(=O)NC(C)c2nnn[nH]2)c1 (centres undefined) | -109
88 | CC(C)n1c(C2CCCN(CCS(C)(=O)=O)C2)nc2ccccc21 (centres undefined) | -69.9
89 | CC(C)c1ncc2c(n1)CN(CC(=O)Nc1ccc(Cl)cn1)CC2 | -65.1
90 | CCC(=O)c1ccc(Br)cc1NN1c2cc(Br)ccc2C(=O)C1(C)OC (centres undefined) | 43.1
91 | COCCNc1nc(C2CCCC2)nc2c1CCNCC2 | 54.1
92 | COCC1CCN(c2ccnc3ccsc23)C1 (centres undefined) | 45.4
93 | CC(C)c1ccc(O)c(C(=O)NCc2cc[nH]n2)c1 | -97.2
94 | Cc1cnn(C2CN(Cc3nnc(Cc4ccccc4)o3)C2)c1 | 51.8
95 | Brc1ccc(-c2nnc(CN(Cc3cccs3)CC3CCCO3)o2)s1 (centres undefined) | -45.2
96 | CCc1ccc(C(=O)N2CCC(Nc3ccc(C)nn3)CC2)o1 | -100
97 | COCC(=O)N1CCC2(CC1)CN(c1ccsc1)C(=O)CO2 | -11.6
98 | CCn1ccnc1CN1CCN(CC(=O)NC2CCOCC2)CC1 | -29
99 | CCn1cc(-c2cc(-c3cc(CN(C)C)cs3)nc(N)c2C#N)c(C)n1 | 60.3
100 | CC(C)N1CCCC(Cc2cncc(Br)c2)CC1 (centres undefined) | -20.1
101 | COCCNC(=O)C1(Cc2ccccc2-c2ccncc2)CCOCC1 | -10.1
102 | CCC[C@H]1CN(S(=O)(=O)c2ccc(-c3c(C)noc3C)s2)C[C@@H]1N | 72.8
103 | CCc1nnc2n1CCN(C(C(=O)NC1CC1)c1ccccc1)C2 (centres undefined) | -119
104 | CC1CCCN(Cc2csc(-c3ncccn3)n2)CC1 (centres undefined) | -29.2
